Test [1] can be described thus: qHTS assay to identify small molecule agonists of the RXR signaling pathway - cell viability counter screen (AID 1159529). Also: nearly all actives have a fitted effect of over 50% in size. Also: potency is read from the fitted curve at half-maximal effect. In a few lines:
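Luminescence from CellTiter-Glo (30 min, RT) measured viability in the same wells as the beta-lactamase reporter readout. Cells: GeneBLAzer RXR-alpha HEK 293T, 2% charcoal-stripped FBS. Compound exposure 16 hr, 37 C.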
Background: In qHTS, concentration-response curves come from the screen itself.

Test [2] in a line: qHTS assay to identify small molecule antagonists of the retinoid acid receptor (RAR) signaling pathway - cell viability counter screen (AID 1159551). Also: nearly all actives have a fitted effect of over 35% in size. The procedure, abridged:
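Following overnight attachment, C3RL4 reporter cells received DMSO-dissolved compounds and then retinol (1 uM final). Six hours later at 37 C, ATP content was measured by CellTiter-Glo luminescence.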

The target in test [3] is Luciferin 4-monooxygenase (Photinus pyralis) (UniProt P08659). Put plainly: qHTS assay to identify small molecule inhibitors of firefly luciferase (AID 1224835). Also: nearly all actives have a fitted effect of over 25% in size. Also: potency is read from the fitted curve at half-maximal effect. In a few lines: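 Inhibition of purified Photinus luciferase is measured by luminescence. Substrate levels (D-luciferin, ATP) sit at their KM values. Each compound is tested in a concentration series.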
Test [4] can be described thus: qHTS assay to identify small molecule agonists of the constitutive androstane receptor (CAR) signaling pathway - cell viability counter screen (AID 1224836). Also: series mostly up to about 92 µM; nearly all actives have a fitted effect of over 45% in size. In a few lines: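 Viability read-out: CellTiter-Fluor fluorescence after 23 h compound exposure at 37 C/5% CO2 in double-stable HepG2-CYP2B6-hCAR cells, with PK11195 present at 0.75 uM final; compounds tested in 15-point titration.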

A short description of test [5]: qHTS assay to identify small molecule antagonists of the constitutive androstane receptor (CAR) signaling pathway - cell viability counter screen (AID 1224837). Also: nearly all actives have a fitted effect of over 45% in size. Also: potency is read from the fitted curve at half-maximal effect. In a few lines:
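Fluorescence from CellTiter-Fluor served as the viability signal. Human hepatoma HepG2 cells stably bearing hCAR and CYP2B6-2.2kb received compound plus CITCO (50 nM final) for 23 hr.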

Test [6] concerns the target Nuclear receptor subfamily 1 group I member 3 (Homo sapiens) (UniProt Q14994). Briefly: qHTS assay to identify small molecule antagonists of the constitutive androstane receptor (CAR) signaling pathway (AID 1224838).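 Also: HepG2 cells stably expressing hCAR with CYP2B6 luciferase reporter stimulated by CITCO; nearly all actives have a fitted effect of over 40% in size.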 The procedure, abridged: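 Quantitative HTS in double-stable HepG2-CYP2B6-hCAR cells. After 4 h plating, cells get compound (15 concentrations) and CITCO at 50 nM final, incubate 24 h at 37 C, then ONE-Glo luminescence is read.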

For test [7] the target is unchanged. Put plainly: qHTS assay to identify small molecule agonists of the constitutive androstane receptor (CAR) signaling pathway (AID 1224839). Also: nearly all actives have a fitted effect of over 15% in size. Also: potency is read from the fitted curve at half-maximal effect. The procedure, abridged:
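Luminescence read-out (ONE-Glo, 30 min, room temperature) from double-stable HepG2-CYP2B6-hCAR cells exposed 24 h to 15-point compound series in presence of 0.75 uM PK11195 final.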

Test [8] is described as follows: qHTS assay to identify small molecule antagonists of the estrogen related receptor signaling pathway with the pleiotropic PPARgamma coactivator (PGC) from Tox21 10K library - cell viability counter screen (AID 1224840; active = well fitted cell-killing curve with a large enough effect in the repeat runs, not every such curve was filed as active; also: nearly all actives have a fitted effect of over 40% in size; also: potency is read from the fitted curve at half-maximal effect). In a few lines:
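Compounds in DMSO, alongside positive and negative controls, were pinned onto PGC/ERR cells (2,000 per well). Exposure lasted 17.5 hours at 37 C, followed by a 30-minute CellTiter-Fluor incubation and fluorescence reading.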

A short description of test [9]: qHTS assay to identify small molecule antagonists of the estrogen related receptor signaling pathway with the pleiotropic PPARgamma coactivator (PGC) from Tox21 10K library (AID 1224841; call rule not given here; also: series mostly up to about 92 µM; actives are mostly falling curves and most rising ones were filed inactive; nearly all actives have a fitted effect of over 50% in size). In a few lines: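 Compound exposure ran 18 hours at 37 C in PGC/ERR cells (2,000/well) that had first rested 6 hours in a 37 C/5% CO2 incubator. Luciferase activity was then detected with One-Glo after a 30-minute room-temperature step.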

Test [10] can be described thus: qHTS assay to identify small molecule agonists of the estrogen related receptor signaling pathway with the pleiotropic PPARgamma coactivator (PGC) from Tox21 10K library (AID 1224842). Also: nearly all actives have a fitted effect of over 15% in size. Also: potency is read from the fitted curve at half-maximal effect. The procedure, abridged:
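Luminescence from One-Glo (30 min, room temperature) measured after PGC/ERR cells had 18 h at 37 C with pinned compound (23 nL in DMSO). Cells had been seeded at 2,000 per well and pre-incubated 6 h.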

Test [11] has as its target Thyrotropin receptor (Homo sapiens) (UniProt P16473). Put plainly: qHTS assay to identify small molecule agonists of the thyroid stimulating hormone receptor (TSHR) signaling pathway (AID 1224843; calls by dose curve; also: nearly all actives have a fitted effect of over 45% in size; also: potency is read from the fitted curve at half-maximal effect). In a few lines:
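HEK293 cells stably bearing the thyrotropin receptor were plated at 800 cells/well and challenged with compound (30 min, RT). Accumulated cAMP was quantified via cAMP-d2 competing for cryptate-tagged antibody.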

Test [12] is described as follows: qHTS assay to identify small molecule antagonists of the estrogen related receptor (ERR) signaling pathway from Tox21 library - cell viability counter screen (AID 1224834). Also: nearly all actives have a fitted effect of over 30% in size. Also: potency is read from the fitted curve at half-maximal effect. The procedure, abridged:
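Viability readout (CellTiter-Fluor fluorescence, 30 min at 37 C) multiplexed with the ERR assay; cells treated 17.5 h at 37 C with compounds delivered in DMSO.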

Test [13] can be described thus: qHTS assay to identify small molecule antagonists of the retinoic acid receptor (RAR) signaling pathway (AID 1159552; also: nearly all actives have a fitted effect of over 50% in size). The procedure, abridged: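 Luminescence from a RARE luciferase reporter in C3RL4 cells served as read-out. Cells received compounds together with 1 uM final retinol and incubated 6 hr at 37 C before detection reagent was added for 30 min at room temperature.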

The nature of test [14]: qHTS assay to identify small molecule agonists of the retinoic acid receptor (RAR) signaling pathway (AID 1159553). Also: potency is read from the fitted curve at half-maximal effect. In a few lines: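 Cell line C3RL4, RARE luciferase reporter. Treatment: compounds in DMSO, 6 hr, 37 C, 5% CO2, after overnight plating. Detection: luminescence, 30 min RT after reagent.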
Test [15] in a line: qHTS assay to identify small molecule antagonists of the estrogen related receptor (ERR) signaling pathway - cell viability counter screen (AID 1224818). Also: series mostly up to about 46 µM. The procedure, abridged: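 Here, ERR cells are plated at 2,000 cells per well, allowed 6 h to attach, and treated with compounds in DMSO for 17.5 h at 37 C. CellTiter-Fluor is then added and fluorescence read after 30 min.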

A short description of test [16]: qHTS assay to identify small molecule antagonists of the estrogen related receptor signaling pathway with the pleiotropic PPARgamma coactivator (PGC) cell viability counter screen (AID 1224822; also: series mostly up to about 46 µM). The procedure, abridged: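 qHTS format, DMSO compound stocks pin-transferred onto PGC/ERR cells 6 h after plating; 17.5 h exposure at 37 C, then CellTiter-Fluor fluorescence.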

Values joined by “and” are separate entries in the source; they are usually repeats but may differ in a detail not shown here. Equal entries are not always repeated. Records with an inconclusive call do not appear. A structure can be active in one record and inactive in another. Active and inactive are the calls of the source. Unless noted, calls follow the shape of the dose curve; as a rule, active = well fitted curve in the direction sought with a large enough effect in the repeat runs; inconclusive = weak or mixed curves; inactive = no such curve, though single readings can be large; an effect the other way counts as inactive or inconclusive.

Chain of Nuclear receptor subfamily 1 group I member 3 (Homo sapiens) (Q14994 whole entry, looked up): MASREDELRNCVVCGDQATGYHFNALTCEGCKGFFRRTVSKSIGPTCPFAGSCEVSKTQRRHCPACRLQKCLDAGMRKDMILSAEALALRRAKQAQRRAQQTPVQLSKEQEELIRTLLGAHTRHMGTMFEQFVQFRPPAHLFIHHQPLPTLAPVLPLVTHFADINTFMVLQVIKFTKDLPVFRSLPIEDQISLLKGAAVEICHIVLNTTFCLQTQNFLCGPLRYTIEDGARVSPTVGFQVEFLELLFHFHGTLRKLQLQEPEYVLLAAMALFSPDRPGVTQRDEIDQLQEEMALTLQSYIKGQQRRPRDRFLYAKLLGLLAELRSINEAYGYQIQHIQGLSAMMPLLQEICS
Chain of Thyrotropin receptor (Homo sapiens) (P16473 whole entry, looked up): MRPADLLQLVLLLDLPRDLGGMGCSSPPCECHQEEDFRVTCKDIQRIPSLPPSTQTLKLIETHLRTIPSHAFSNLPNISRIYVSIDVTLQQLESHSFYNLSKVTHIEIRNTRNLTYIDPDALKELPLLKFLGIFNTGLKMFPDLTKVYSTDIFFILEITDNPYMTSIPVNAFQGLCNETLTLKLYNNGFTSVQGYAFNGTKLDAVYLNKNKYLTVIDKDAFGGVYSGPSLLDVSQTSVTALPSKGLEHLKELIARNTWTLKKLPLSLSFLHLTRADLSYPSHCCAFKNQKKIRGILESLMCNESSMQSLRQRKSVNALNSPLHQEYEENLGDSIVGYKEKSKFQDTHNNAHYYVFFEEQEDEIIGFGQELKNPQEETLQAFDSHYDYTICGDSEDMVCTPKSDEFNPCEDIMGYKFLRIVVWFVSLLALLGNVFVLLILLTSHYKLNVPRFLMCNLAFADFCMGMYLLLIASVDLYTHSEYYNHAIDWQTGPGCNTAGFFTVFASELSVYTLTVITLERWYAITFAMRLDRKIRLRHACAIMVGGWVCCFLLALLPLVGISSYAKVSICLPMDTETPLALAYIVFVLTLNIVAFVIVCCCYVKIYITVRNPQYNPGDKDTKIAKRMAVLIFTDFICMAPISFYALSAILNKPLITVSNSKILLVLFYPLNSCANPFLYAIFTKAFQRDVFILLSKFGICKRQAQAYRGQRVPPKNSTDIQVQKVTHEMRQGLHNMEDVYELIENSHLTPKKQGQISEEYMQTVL
Chain of Luciferin 4-monooxygenase (Photinus pyralis) (P08659 whole entry, looked up): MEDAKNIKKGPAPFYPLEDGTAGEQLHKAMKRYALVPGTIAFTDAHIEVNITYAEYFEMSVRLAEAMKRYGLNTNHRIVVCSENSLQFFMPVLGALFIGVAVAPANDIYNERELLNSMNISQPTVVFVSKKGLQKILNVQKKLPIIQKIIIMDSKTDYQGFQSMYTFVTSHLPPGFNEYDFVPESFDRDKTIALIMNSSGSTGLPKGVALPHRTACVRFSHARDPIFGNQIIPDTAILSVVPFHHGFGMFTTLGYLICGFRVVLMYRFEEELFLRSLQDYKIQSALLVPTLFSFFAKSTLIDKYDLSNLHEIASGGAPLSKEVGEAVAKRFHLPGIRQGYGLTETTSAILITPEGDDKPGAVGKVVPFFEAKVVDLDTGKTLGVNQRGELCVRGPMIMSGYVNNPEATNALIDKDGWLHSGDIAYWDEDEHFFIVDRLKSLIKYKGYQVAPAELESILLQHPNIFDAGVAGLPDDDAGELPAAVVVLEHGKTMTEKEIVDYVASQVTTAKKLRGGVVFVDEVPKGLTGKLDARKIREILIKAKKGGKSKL

As to `Clc1ccc(C(c2ccc(Cl)cc2)C(Cl)Cl)cc1`, the Potency in test [1] was 39.5 µM (active) and 38.9 µM (active); in test [7] it was 49.3 µM (active) and 21.7 µM (active). The Potency result in test [2], in test [3], in [4], in test [5], in [6] and in [8] was “inactive” each time. Moreover, the Potency entry in test [9], in [10] and in test [11] was “inactive” each time.
Take `CCCCn1cc[n+](C)c1.[Cl][Fe-]([Cl])([Cl])[Cl]`: the Potency result in test [1], in [2], in test [12], in test [4], in test [5] and in test [8] was “inactive” each time.
With `CSC1=N[C@@](C)(c2ccccc2)C(=O)N1Nc1ccccc1`, the Potency result in test [1], in [2], in test [12], in test [3], in [5] and in test [6] was “inactive” in each case. In addition, in test [8], the Potency result was “inactive”. Further, the Potency in test [7] is 19.3 µM (active).
Take `CNN`: the Potency entry in [1], in test [2], in [12], in test [3], in [4] and in [5] was “inactive” in each case. The Potency entry in test [8] was “inactive”.
With `CCCCn1cc[n+](C)c1` (tested in a mixture with another compound), the Potency entry in test [1], in test [2], in [12], in test [4], in test [5] and in [8] was “inactive” in each case.
Turning to `CCn1cc[n+](C)c1` (tested in a mixture with another compound), the Potency result in test [1], in [2], in test [12], in test [3], in test [4] and in test [5] was “inactive” throughout. Further, the Potency result in test [8] is “inactive”.
As for `O.O.O.O.O.O.O.O=S(=O)([O-])[O-].[Co+2]`, the Potency entry in test [1], in test [2], in test [12], in [4], in test [5] and in test [8] was “inactive” throughout.
Regarding `CC(=O)[O-].CC(=O)[O-].O.O.[Zn+2]`, the Potency result in test [1], in test [2], in test [12], in [4], in [5] and in [8] was “inactive” in each case.
As to `CC(=O)[O-].CC(=O)[O-].CC(=O)[O-].[Cr+3]`, the Potency entry in [1], in [2], in [12], in [4], in test [5] and in test [8] was “inactive” in each case.
As for `CN1CCc2cc3c(cc2C1O)OCO3` (configuration not stated), the Potency entry in [1], in test [2], in test [3], in test [6] and in test [9] was “inactive” throughout.
`c1ccc(N=NNc2ccccc2)cc1`: the Potency result in test [1], in test [13], in test [4], in test [5], in [6] and in test [8] was “inactive” each time. For the same molecule, the Potency entry in test [11] was “inactive”. Besides, the Potency in [14] is 3.17 µM (active) and 7.7 µM (active); in test [12], 39.9 µM (active) and 27.3 µM (active); in test [3], 6.54 µM (active) and 6.33 µM (active); in [10], 25.2 µM (active) and inactive.
Take `CC(=O)O.CC(=O)O.CC(=O)O.CC(=O)O.CC(=O)O.CC(=O)O.CC(=O)O.O.O.[Cr].[Cr].[Cr]`: the Potency result in test [1], in test [2], in [12], in test [4], in test [5] and in [8] was “inactive” in each case.
Turning to `O.O.O.O.O.O.O=S(=O)([O-])[O-].[Ni+2]`, the Potency entry in [1], in test [2], in test [12], in [4], in test [5] and in test [8] was “inactive” each time.
In the case of `CC(=O)[O-].CC(=O)[O-].O.O.O.[Pb+2]`, the Potency result in test [1], in test [2], in [12], in [4], in test [5] and in [8] was “inactive” throughout.
In the case of `N#Cc1c[nH]cc1-c1cccc2c1OC(F)(F)O2`, the Potency entry in test [1], in test [2], in test [3], in [4], in test [5] and in test [10] was “inactive” each time.
`CCN(CC)Cc1nccn1-c1ccc([N+](=O)[O-])cc1C(=O)c1ccccc1Cl`: the Potency entry in test [1], in [2], in [12], in test [3], in test [8] and in [9] was “inactive” each time. For the same molecule, the Potency entry in test [10] and in test [11] was “inactive” throughout. Besides, the Potency in test [5] was 26.6 µM (active).
In the case of `[Cl-].[Cl-].[Cl-].[Yb+3]`, the Potency entry in test [2], in test [12], in test [4], in test [5] and in [8] was “inactive” throughout.
In the case of `NC1CCC(CC2CCC(N)CC2)CC1` (configuration not stated), the Potency result in [2], in [3], in test [4], in [5], in test [6] and in [7] was “inactive” throughout.
In the case of `CC1=C2C[C@H]3[C@@H](CC=C4C[C@@H](O)CC[C@@]43C)[C@@H]2CC[C@]12O[C@@H]1C[C@H](C)CN[C@H]1[C@H]2C`, the Potency entry in test [2], in test [13], in [14], in test [3], in test [5] and in [6] was “inactive” each time. Besides, the Potency entry in test [7] and in test [11] was “inactive” in each case. In addition, the Potency in test [12] and in [8] was 26.6 µM (active) throughout.
On to `CCO/N=C(\CC)C1=C(O)CC(c2c(C)cc(C)cc2C)CC1=O` (configuration not stated), for which the Potency entry in test [2], in [14], in test [15], in test [16], in test [3] and in test [4] was “inactive” throughout. Also, the Potency result in test [5], in [6], in [7] and in test [8] was “inactive” in each case.
As for `C#CCC1=C(C)C(OC(=O)C2C(C=C(C)C)C2(C)C)CC1=O` (configuration not stated), the Potency entry in [2], in test [14], in test [3], in test [4], in test [5] and in [6] was “inactive” throughout. Also, in [10], the Potency result is “inactive”. In addition, the Potency in test [7] and in [11] was 60.7 µM (active) each time.

The values above are taken from PubChem BioAssay (Tox21).
